# Source: paper PMC4336329 (PLoS ONE, 2015)
# In all, about 310,000 compounds went through this assay and about 14,000 (4.5%) showed an effect of 50% or more. Effects have a minus sign here. The list comes from a sample in which strong results are over-represented; it also holds similar structures and randomly drawn compounds.
# Molecular target: human ether-à-go-go-related gene (hERG) potassium channel (human, UniProt Q12809)
# Assay: primary screen, population patch clamp on CHO cells stably expressing hERG; higher = less effect of the substance
# 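Further: peak tail current of the secondary pulse compared with the same well before compound.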
# Chain of human ether-à-go-go-related gene (hERG) potassium channel (Q12809 whole entry, looked up): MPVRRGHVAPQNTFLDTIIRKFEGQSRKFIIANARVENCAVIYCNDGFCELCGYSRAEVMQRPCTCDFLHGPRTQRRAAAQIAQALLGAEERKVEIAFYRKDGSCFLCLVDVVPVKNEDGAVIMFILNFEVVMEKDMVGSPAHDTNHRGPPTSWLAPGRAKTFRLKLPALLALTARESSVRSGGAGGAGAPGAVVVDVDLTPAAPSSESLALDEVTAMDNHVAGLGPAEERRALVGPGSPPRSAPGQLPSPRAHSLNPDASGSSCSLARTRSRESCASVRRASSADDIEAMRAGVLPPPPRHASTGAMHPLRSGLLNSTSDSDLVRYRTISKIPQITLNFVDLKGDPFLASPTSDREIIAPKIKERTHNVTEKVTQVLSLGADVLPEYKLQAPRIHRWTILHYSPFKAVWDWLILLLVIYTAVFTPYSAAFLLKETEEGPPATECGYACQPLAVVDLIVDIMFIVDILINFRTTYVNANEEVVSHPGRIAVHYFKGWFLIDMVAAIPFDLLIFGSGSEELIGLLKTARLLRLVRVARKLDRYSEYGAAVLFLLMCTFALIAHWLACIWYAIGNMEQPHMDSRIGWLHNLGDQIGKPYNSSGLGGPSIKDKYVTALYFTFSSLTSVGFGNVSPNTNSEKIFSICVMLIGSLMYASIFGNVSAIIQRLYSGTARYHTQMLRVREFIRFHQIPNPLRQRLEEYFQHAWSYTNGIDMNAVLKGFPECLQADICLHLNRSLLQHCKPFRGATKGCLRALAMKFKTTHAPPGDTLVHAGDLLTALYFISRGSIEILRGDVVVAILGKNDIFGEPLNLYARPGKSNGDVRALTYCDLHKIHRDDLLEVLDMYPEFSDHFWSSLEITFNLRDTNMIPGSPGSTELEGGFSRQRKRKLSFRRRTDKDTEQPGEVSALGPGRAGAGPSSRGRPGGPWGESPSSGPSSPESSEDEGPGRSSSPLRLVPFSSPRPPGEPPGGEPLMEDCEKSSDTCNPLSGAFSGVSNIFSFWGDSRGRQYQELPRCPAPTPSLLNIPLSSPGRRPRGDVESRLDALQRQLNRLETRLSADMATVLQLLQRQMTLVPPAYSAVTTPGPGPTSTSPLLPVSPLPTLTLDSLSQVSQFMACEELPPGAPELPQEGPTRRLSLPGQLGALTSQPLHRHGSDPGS
row,SMILES,"hERG current change (%, negative = inhibition) at 10uM"
1,Cc1ccc2c(c1)nnn2C1CCN(S(=O)(=O)c2ccc(C(=O)NC3CCCC3)cc2)CC1,15.9%
2,Cc1cc2cc3c(cc2nc1SCC(=O)N1CCN(C(=O)c2ccco2)CC1)OCO3,-35.3%
3,O=C(COc1ccccc1)NCC(c1ccco1)N1CCN(c2ccccc2)CC1 (centres unmarked),-26.6%
4,O=C(CSc1nnc(-c2cccs2)n1C1CC1)NCC1CCCO1 (centres unmarked),-0.536%
5,CCOCCCNCc1ccc(OCc2ccccc2C)c(OC)c1.Cl,-24.4%
6,CC(C)(C)c1[nH]nc2c1C(C1C=CCCC1)C(C#N)=C(N)O2 (centres unmarked),-11%
7,Cc1nnc(Nc2ccc3c(c2)OCO3)c2ccccc12,-7.51%
8,COc1ccc(NCc2ccc(OC)c(OC)c2)cc1,2.67%
9,CC(C)Cn1c(N)c(C(=O)COC(=O)c2cc(C(F)(F)F)nc3ccccc23)c(=O)n(C)c1=O,0.872%
10,Cc1[nH]c2ccccc2c1C(=O)COC(=O)C(C)C,-6.03%
11,CN(C)S(=O)(=O)c1cccc(C(=O)Nc2ccc3c(c2)CCC3)c1,-21.9%
12,O=C(C1=C[C@@H](c2ccc(Br)cc2)C[C@@H](OCCCCO)O1)N1CCOCC1,-15.7%
13,O=c1c2ccccc2ncn1-c1ccc([N+](=O)[O-])cc1[N+](=O)[O-],10.7%
14,O=C(CCCn1c(=O)c2sccc2n(CC(=O)NCc2ccco2)c1=O)NCc1ccco1,-6.69%
15,CCCc1ccc(-c2cc(C(=O)NC3=NCCS3)c3ccccc3n2)cc1,-2.06%
16,CCOCCOc1nc2c(c(=O)n(C)c(=O)n2C)n1CCc1ccccc1,0.435%
17,O=C(N/N=C\c1cn[nH]c1-c1ccccc1)c1ccc([N+](=O)[O-])cc1,-64.9%
18,Cc1cccc(NC(=O)c2ccc(S(=O)(=O)N3CCCCCC3)cc2)n1,-4.07%
19,CCOC(=O)N/N=C(/C)c1ccc([N+](=O)[O-])o1,-25.4%
20,CCC(=O)N1CCN(c2ccccc2NC(=O)COc2ccccc2Cl)CC1,-42.2%
21,Cc1ccnc(NC(=O)CCC(=O)N(CC(=O)NC(C)(C)C)c2ccc3c(c2)OCCO3)c1,17.8%
22,CCOc1ccc(OCC)c(NC(=O)C2CCN(c3nn4c(=O)cc(C)nc4s3)CC2)c1,-30.5%
23,CC(C)OCC1CO1 (centres unmarked),6.9%

row,SMILES,"hERG current change (%, negative = inhibition) at 10uM"
1,COc1ccc(OCCCCn2c(CO)nc3ccccc32)cc1,-24.5%
2,O=C(C[n+]1ccc(C(=O)N/N=C/c2ccc(Cl)cc2Cl)cc1)c1ccccc1.[Br-],-74.8%
3,O=c1[nH]ncn1-c1cccc(C(F)(F)F)c1,10.8%
4,O=C(O)c1ccc(S(=O)(=O)c2ccccc2)cc1,11.5%
5,Nc1nc(-c2ccco2)cs1,9.88%
6,CC(=O)c1cnc(N(C)C)s1,10%
7,Cc1ccc(-c2csc(NC(=O)C[n+]3cc(-c4ccccc4)n4c3CCC4)n2)cc1.[Cl-],-57%
8,CN(C)CCn1c2c(c(SCC(=O)Nc3ccccc3)nc1=O)CCCC2,-26.7%
9,CCc1cc2cccc(C)c2nc1SCC(=O)N1CCN(C(=O)c2ccco2)CC1,-54.4%
10,Cn1c(N/N=C/c2c[nH]c3ccccc23)nc2ccccc21,-46.7%
11,O=C(O)c1ccc2c(c1Sc1ccccc1)C(=O)c1ccccc1C2=O,-4.82%
12,CCn1ncc(C2=NOC(C(=O)Nc3c(C)nn(Cc4ccc(F)cc4)c3C)C2)c1C (centres unmarked),10.3%
13,O=C(CNC(=O)c1ccccc1)NCc1nc2ccccc2[nH]1,3.76%
14,COCCCn1c(=N)c(C(=O)NCC2CCCO2)cc2c(=O)n3cccc(C)c3nc21 (centres unmarked),-73.1%
15,COC(=O)C1=C(C)N(C)C(=O)NC1c1ccccc1 (centres unmarked),-5.95%
16,COc1ccc(Cl)cc1NC(=O)C(C)Sc1nnc(C2CC2)n1C1CC1 (centres unmarked),-69.5%
17,Cc1c(NC(=O)/C(C#N)=C/c2c(Oc3ccccc3)nc3ccccn3c2=O)c(=O)n(-c2ccccc2)n1C,5.93%
18,Cc1ccc(-c2nn(-c3cccc(F)c3)cc2CN2CCN(c3ccccn3)CC2)o1,-26.5%
19,O=C(c1cccc(COc2cccc3ccccc23)c1)N1CCCC1,-4.59%
20,CCOC(=O)c1[nH]ncc1CN1CCN(Cc2ccc(C)cc2)C(CCO)C1 (centres unmarked),-38.8%
21,Cc1nn(C(=O)c2ccco2)c(C)c1Sc1ccc([N+](=O)[O-])cc1,20.8%
22,Cc1cc(-c2ccc(C)c(S(=O)(=O)NCCN3CCC(C)CC3)c2)on1,-12.8%
23,O=C(NCc1ccccc1)c1cccc(COc2ccc(Cl)cc2)c1,5.77%

row,SMILES,"hERG current change (%, negative = inhibition) at 10uM"
1,OC1(Cc2cc(-c3ccccc3)no2)CCN(CCCc2ccccc2)CC1,-77%
2,Cc1ccc(O)c(-c2cc3ccccc3[nH]2)c1,-15.8%
3,CCCN1CCN(C(=O)C2CCN(c3nnc(C)c4c(C)n(-c5ccc(C)cc5)nc34)CC2)CC1,-32.3%
4,COc1ccc(C(=O)CCN2CCCC(C)C2)cc1.Cl (centres unmarked),-26.2%
5,O=C(c1cc2ccccc2o1)N1CCN(C/C=C/c2ccccc2)CC1,-62.2%
6,Cc1ccc(S(=O)(=O)Nc2c(C)nc3nc(C)[nH]n3c2=O)c(C)c1,10.3%
7,CC(Oc1ccc(Br)cc1)C(=O)N1CCC(C(N)=O)CC1 (centres unmarked),-78.1%
8,CC(OC(=O)CCN1C(=O)c2cccc([N+](=O)[O-])c2C1=O)C(=O)Nc1cc(Cl)cc(Cl)c1 (centres unmarked),-68.6%
9,O=C(COC(=O)c1ccc(F)cc1F)NCCC1=CCCCC1,10.6%
10,COC(=O)CCCCC1SCC(NC(=O)OC)C1NC(=O)OC (centres unmarked),2.09%
11,O=C1CC(N2CCN(C(c3ccccc3)c3ccccc3)CC2)C(=O)N1 (centres unmarked),-0.687%
12,S=c1[nH]c2ccccc2n2c(=S)[nH]nc12,5.26%
13,CCC1=NN2C(=N)/C(=C\c3cccn3-c3ccc(C)c(C)c3)C(=O)N=C2S1,-6.32%
14,CCOC(=O)CN(C#N)c1nc(C)cc(C)n1,-7.84%
15,Nc1nc(NCc2ccccc2)n(-c2ccccc2)n1,14.9%
16,O=[N+]([O-])c1ccc(NCCNCCOc2nonc2-c2ccccc2)c([N+](=O)[O-])c1,-68.6%
17,Cc1nc(N(C)Cc2ccccc2)c2nnn(Cc3ccccc3)c2n1,-37.9%
18,COc1ccc(NC(=O)C(=O)NCCN2CCN(C(=O)c3ccco3)CC2)cc1,-11.1%
19,Nc1cc(Nc2ccccc2)c2nonc2c1[N+](=O)[O-],16.3%
20,O=c1cc(CSc2nnc(C3CC3)n2Cc2ccccc2)nc2sccn12,11.7%
21,Cc1cc(C)c(OCCCCN2CCC(C)CC2)c(Br)c1,-72.7%
22,C=CCn1c(SCC(=O)NCC2CCCO2)nc2scc(-c3ccccc3)c2c1=O (centres unmarked),-15.1%
23,O=C(NCC(O)COc1ccc([N+](=O)[O-])cc1)Nc1ccccc1 (centres unmarked),-49.4%

row,SMILES,"hERG current change (%, negative = inhibition) at 10uM"
1,CCN(CC)S(=O)(=O)c1ccc(NC(=O)Cn2cnc3ccccc3c2=O)cc1,-32.8%
2,CCCCc1ccc(NC(=O)C(=O)NCCN2CCN(Cc3ccc([N+](=O)[O-])cc3)CC2)cc1,-66.7%
3,O=C(Cc1ccccc1)Nc1cccc(N2C(=O)C=CC2=O)c1,-4.45%
4,CCN(CC)C(=O)C1CCCN(c2ccc([N+](=O)[O-])cc2/C=N/NC(=O)c2cccc(O)c2)C1 (centres unmarked),-16.9%
5,COc1ccc(-n2cc(CNCC3CCOCC3)c(-c3cccc(F)c3)n2)cc1,-78.5%
6,Cc1cc(=O)oc2cc(OCC(=O)N3CCN(Cc4ccc5c(c4)OCO5)CC3)ccc12,-42.9%
7,CC1(C)CC(=O)C(C=NCC2CCN(C(=S)Nc3ccccc3)CC2)=C(O)C1,-3.98%
8,CC/C(=N\Nc1ccc([N+](=O)[O-])cc1[N+](=O)[O-])c1ccc(O)cc1,21.7%
9,CCOC(=O)CC(=O)c1cc(OC)c(OC)c(OC)c1,-3.44%
10,CCCCN(CCCNC(=O)c1c(C)cc(=O)oc1C)c1ccccc1,-64.4%
11,COc1ccc(C(=O)CN2C(=O)c3ccccc3C2=O)cc1,7.16%
12,CCCSc1nc(N)c(C#N)c(-c2ccc(C)cc2)c1C#N,15.7%
13,O=C(NCCCn1ccnc1)C(=O)NCC(c1ccco1)N1CCN(c2ccccc2)CC1 (centres unmarked),1.01%
14,CC1(C)CC(NS(=O)(=O)c2ccc(Cl)cc2)CC(C)(C)N1,9.34%
15,CN1CCSc2ccc(C(=O)NCc3ccccc3)cc21,-9.52%
16,COc1ccc(C)cc1S(=O)(=O)N1CCN(S(=O)(=O)c2cc(C(=O)O)ccc2C)CC1,3.86%
17,CN(Cc1ccc(Cl)s1)C(=O)CNC(=O)CNC(=O)c1ccc(Cl)cc1Cl,-56.8%
18,O=C(Cc1ccccc1F)Nc1ccc(SC(F)F)cc1,14%
19,O=C(NCCCN1CCOCC1)c1ccc(-c2ccc(Cl)cc2)o1,-55.1%
20,Cc1csc(NC(=O)CSc2nnc(-c3cccs3)n2C)n1,-60.5%
